# Calls of active or inactive are those of the source. The calls were made as follows: active = hit-call score of the fitted dose curve at least 0.9, where 1 is the maximum; inactive = score below 0.9.
# Columns and labels:
# [1] = read-out: Cyclin Dependent Kinase Inhibitor 1A (CDKN1A), CDKN1A (gene 1026); assay: LTEA_HepaRG_CDKN1A: Life Technologies and Expression Analysis (LTEA) Assay for Cyclin Dependent Kinase Inhibitor 1A (CDKN1A) using HepaRG (AID 2283450); conditions: mRNA level, 48 h; actives raise or lower the signal
# How it was run: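 Expression quantified by Fluidigm qRT-PCR with ACTB, GAPDH and POLR2A normalization, fitted bidirectionally against 0.5% DMSO. Cells: HepaRG, plated 48 h then treated 48 h in serum-free induction medium, top concentration 100 uM with half-log dilutions.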
# [2] = read-out: Cyclin D1 (CCND1), CCND1 (gene 595); assay: LTEA_HepaRG_CCND1: Life Technologies and Expression Analysis (LTEA) Assay for Cyclin D1 (CCND1) using HepaRG (AID 2283451); conditions: mRNA level, 48 h; actives raise or lower the signal
# How it was run: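 Expression of CCND1 was quantified by qRT-PCR on Fluidigm arrays using ACTB, GAPDH and POLR2A as reference genes. HepaRG cultures, plated 48 h beforehand, were dosed for 48 h at up to 100 uM (half-log, 8 points) in 0.5% DMSO.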
# [3] = read-out: catalase (CAT), CAT (gene 847); assay: LTEA_HepaRG_CAT: Life Technologies and Expression Analysis (LTEA) Assay for catalase (CAT) using HepaRG (AID 2283452); conditions: mRNA level, 48 h; actives raise or lower the signal
# How it was run: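 Expression of CAT was quantified by TaqMan qRT-PCR with ACTB/GAPDH/POLR2A normalization after 48 h chemical exposure of HepaRG. Eight-point half-log series, top 100 uM, in 0.5% DMSO; gain or loss fitted against vehicle.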
# [4] = read-out: flavin-containing dimethylaniline monooxygenases 3 (FMO3), FMO3 (gene 2328); assay: LTEA_HepaRG_FMO3: Life Technologies and Expression Analysis (LTEA) Assay for flavin-containing dimethylaniline monooxygenases 3 (FMO3) using HepaRG (AID 2283453); conditions: mRNA level, 48 h; actives raise or lower the signal
# How it was run: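 Differentiated HepaRG cells in serum-free induction medium, exposed 48 h in duplicate to 8 half-log concentrations up to 100 uM in 0.5% DMSO. FMO3 mRNA by qRT-PCR, normalized to ACTB, GAPDH, POLR2A; bidirectional fit vs DMSO.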
# [5] = read-out: Cytochrome P450 (CYP1A1), CYP1A1 (gene 1543); assay: LTEA_HepaRG_CYP1A1: Life Technologies and Expression Analysis (LTEA) Assay for Cytochrome P450 (CYP1A1) using HepaRG (AID 2283454); conditions: mRNA level, 48 h; actives raise or lower the signal
# How it was run: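 CYP1A1 transcript levels measured by Fluidigm qRT-PCR against three housekeeping genes, 48 h after chemical dosing of human HepaRG cells (highest concentration 100 uM, half-log steps, 0.5% DMSO vehicle). Gain or loss of signal fitted relative to DMSO.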
# [6] = read-out: CFLAR gene, CFLAR (gene 8837); assay: LTEA_HepaRG_CFLAR: Life Technologies and Expression Analysis (LTEA) Assay for CFLAR gene using HepaRG (AID 2283455); conditions: mRNA level, 48 h; actives raise or lower the signal
# How it was run: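 HepaRG, 48 h exposure, 8-pt conc-response (100 uM top, half-log), 0.5% DMSO vehicle, duplicates. CFLAR expression by qRT-PCR; ACTB/GAPDH/POLR2A normalization; gain or loss fit vs DMSO baseline.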
# [7] = read-out: Forkhead box O1 (FOXO1), FOXO1 (gene 2308); assay: LTEA_HepaRG_FOXO1: Life Technologies and Expression Analysis (LTEA) Assay for Forkhead box O1 (FOXO1) using HepaRG (AID 2283456); conditions: mRNA level, 48 h; actives raise or lower the signal
# How it was run: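 Readout is FOXO1 transcript level by multiplexed qRT-PCR against three housekeeping genes, curve-fitted in both directions relative to 0.5% DMSO vehicle. Human HepaRG cultures received chemicals for 48 h, up to 100 uM in half-log steps.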
# [8] = read-out: growth arrest and DNA damage 45 (GADD45A), GADD45A (gene 1647); assay: LTEA_HepaRG_GADD45A: Life Technologies and Expression Analysis (LTEA) Assay for growth arrest and DNA damage 45 (GADD45A) using HepaRG (AID 2283458); conditions: mRNA level, 48 h; actives raise or lower the signal
# How it was run: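 Differentiated HepaRG cells exposed 48 h in serum-free induction medium to 8 concentrations, top 100 uM in half-log steps, 0.5% DMSO. GADD45A mRNA quantified by qRT-PCR, normalized to ACTB, GAPDH and POLR2A; bidirectional fit versus DMSO.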
# [9] = read-out: ABC Transporter (ABCB1), ABCB1 (gene 5243); assay: LTEA_HepaRG_ABCB1: Life Technologies and Expression Analysis (LTEA) Assay for ABC Transporter (ABCB1) using HepaRG (AID 2283460); conditions: mRNA level, 48 h; actives raise or lower the signal
# How it was run: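 Expression of ABCB1 was quantified by qRT-PCR against three housekeeping genes after human HepaRG cultures received test chemicals for 48 hours. Concentrations spanned eight half-log steps topping at 100 uM in 0.5% DMSO; gain or loss of signal was fitted relative to vehicle.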
# [10] = read-out: growth arrest and DNA damage 45 (GADD45B), GADD45B (gene 4616); assay: LTEA_HepaRG_GADD45B: Life Technologies and Expression Analysis (LTEA) Assay for growth arrest and DNA damage 45 (GADD45B) using HepaRG (AID 2283461); conditions: mRNA level, 48 h; actives raise or lower the signal
# How it was run: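 Transcript level quantified by Fluidigm TaqMan qRT-PCR with three housekeeping genes for normalization, analyzed for up- or down-regulation against 0.5% DMSO. HepaRG cultures dosed 48 h at eight half-log concentrations up to 100 uM, duplicates.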
# [11] = read-out: ABC Transporter (ABCC3), ABCC3 (gene 8714); assay: LTEA_HepaRG_ABCC3: Life Technologies and Expression Analysis (LTEA) Assay for ABC Transporter (ABCC3) using HepaRG (AID 2283462); conditions: mRNA level, 48 h; actives raise or lower the signal
# How it was run: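 Transcript level by TaqMan qRT-PCR, normalised to three housekeeping genes, fitted in both directions relative to vehicle. Chemicals tested in duplicate at eight half-log concentrations up to 100 uM for 48 h on HepaRG cells (0.5% DMSO).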
# [12] = read-out: ABC Transporter (ABCB11), ABCB11 (gene 8647); assay: LTEA_HepaRG_ABCB11: Life Technologies and Expression Analysis (LTEA) Assay for ABC Transporter (ABCB11) using HepaRG (AID 2283463); conditions: mRNA level, 48 h; actives raise or lower the signal
# How it was run: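 ABCB11 transcript levels are read by Fluidigm TaqMan qRT-PCR after 48 h chemical treatment of human HepaRG cells. Concentrations span 100 uM downward in half-log steps with 0.5% DMSO; gain or loss is fitted against DMSO controls.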
# [13] = read-out: ABC Transporter (ABCC2), ABCC2 (gene 1244); assay: LTEA_HepaRG_ABCC2: Life Technologies and Expression Analysis (LTEA) Assay for ABC Transporter (ABCC2) using HepaRG (AID 2283464); conditions: mRNA level, 48 h; actives raise or lower the signal
# How it was run: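 Endpoint is ABCC2 transcript level from qRT-PCR, normalized to three housekeeping genes and fitted bidirectionally relative to DMSO. Human HepaRG cells received test chemical for 48 h at up to 100 uM (8 points, half-log steps, 0.5% DMSO), duplicate wells.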
# [14] = read-out: Broad substrate specificity ATP-binding cassette transporter ABCG2 (Homo sapiens) (UniProt Q9UNQ0); assay: LTEA_HepaRG_ABCG2: Life Technologies and Expression Analysis (LTEA) Assay for ABC Transporter (ABCG2) using HepaRG (AID 2283465); conditions: mRNA level, 48 h; actives raise or lower the signal
# How it was run: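 Read-out is ABCG2 mRNA induction or loss quantified by qRT-PCR after 48 h chemical treatment of human HepaRG cells, normalized to three housekeeping genes. Concentrations reached 100 uM top in half-log steps; fitting was bidirectional against 0.5% DMSO.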
# [15] = read-out: ATP-citrate lyase (ACLY), ACLY (gene 47); assay: LTEA_HepaRG_ACLY: Life Technologies and Expression Analysis (LTEA) Assay for ATP-citrate lyase (ACLY) using HepaRG (AID 2283466); conditions: mRNA level, 48 h; actives raise or lower the signal
# How it was run: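 HepaRG, 48 h exposure, 8-pt half-log dilutions (top 100 uM), 0.5% DMSO. Readout: ACLY mRNA, TaqMan qRT-PCR, housekeeping-normalized (ACTB/GAPDH/POLR2A). Bidirectional curve fit vs DMSO.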
# [16] = read-out: Peroxisomal acyl-coenzyme A oxidase 1 (ACOX1) gene, ACOX1 (gene 51); assay: LTEA_HepaRG_ACOX1: Life Technologies and Expression Analysis (LTEA) Assay for Peroxisomal acyl-coenzyme A oxidase 1 (ACOX1) gene using HepaRG (AID 2283467); conditions: mRNA level, 48 h; actives raise or lower the signal
# How it was run: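 Measured by qRT-PCR against three housekeeping genes: ACOX1 transcript change in human HepaRG cells after 48 h dosing. Concentrations ran up to 100 uM in half-log steps. Curves were fitted bidirectionally relative to 0.5% DMSO.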
# [17] = read-out: Bcl-2 (BAD) gene, BAD (gene 572); assay: LTEA_HepaRG_BAD: Life Technologies and Expression Analysis (LTEA) Assay for Bcl-2 (BAD) gene using HepaRG (AID 2283469); conditions: mRNA level, 48 h; actives raise or lower the signal
# How it was run: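 BAD transcript change, measured by qRT-PCR against three housekeeping genes and fitted in both directions relative to 0.5% DMSO, after 48 h chemical treatment of human HepaRG liver cells at concentrations up to 100 uM.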
# [18] = CEETOX_H295R_TESTO: CeeTox H295R High-throughput Steroidogenesis Assay for Testosterone (TESTO) (AID 2283457); conditions: actives raise or lower the signal
# How it was run: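 Testosterone secreted into the medium over 48 h by H295R cells (maximum passage 10) was quantified by LC-MS/MS after MTBE extraction. Fitted in both directions against DMSO, with concentrations diluted until MTT viability was ≥70%.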
# [19] = read-out: Forkhead box O3 (FOXO3), FOXO3 (gene 2309); assay: LTEA_HepaRG_FOXO3: Life Technologies and Expression Analysis (LTEA) Assay for Forkhead box O3 (FOXO3) using HepaRG (AID 2283459); conditions: mRNA level, 48 h; actives raise or lower the signal
# How it was run: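 HepaRG, 48 h post-dose; 8 conc., half-log from 100 uM, 0.5% DMSO, duplicates; serum-free induction medium. Readout: FOXO3 mRNA, TaqMan qRT-PCR, housekeeping-normalized. Bidirectional curve fit vs DMSO baseline.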
# [20] = read-out: Alkaline Phosphatase, Placental (ALPP) gene, ALPP (gene 250); assay: LTEA_HepaRG_ALPP: Life Technologies and Expression Analysis (LTEA) Assay for Alkaline Phosphatase, Placental (ALPP) gene using HepaRG (AID 2283468); conditions: mRNA level, 48 h; actives raise or lower the signal
# How it was run: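 ALPP transcript level, measured by qRT-PCR and normalized to three housekeeping genes (ACTB, GAPDH, POLR2A), after 48 h dosing of differentiated HepaRG in serum-free induction medium. Top concentration 100 uM with half-log dilutions (8 points, 0.5% DMSO, duplicates); bidirectional fitting relative to DMSO.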
# Broad substrate specificity ATP-binding cassette transporter ABCG2 (Homo sapiens), sequence (Q9UNQ0 whole entry, looked up): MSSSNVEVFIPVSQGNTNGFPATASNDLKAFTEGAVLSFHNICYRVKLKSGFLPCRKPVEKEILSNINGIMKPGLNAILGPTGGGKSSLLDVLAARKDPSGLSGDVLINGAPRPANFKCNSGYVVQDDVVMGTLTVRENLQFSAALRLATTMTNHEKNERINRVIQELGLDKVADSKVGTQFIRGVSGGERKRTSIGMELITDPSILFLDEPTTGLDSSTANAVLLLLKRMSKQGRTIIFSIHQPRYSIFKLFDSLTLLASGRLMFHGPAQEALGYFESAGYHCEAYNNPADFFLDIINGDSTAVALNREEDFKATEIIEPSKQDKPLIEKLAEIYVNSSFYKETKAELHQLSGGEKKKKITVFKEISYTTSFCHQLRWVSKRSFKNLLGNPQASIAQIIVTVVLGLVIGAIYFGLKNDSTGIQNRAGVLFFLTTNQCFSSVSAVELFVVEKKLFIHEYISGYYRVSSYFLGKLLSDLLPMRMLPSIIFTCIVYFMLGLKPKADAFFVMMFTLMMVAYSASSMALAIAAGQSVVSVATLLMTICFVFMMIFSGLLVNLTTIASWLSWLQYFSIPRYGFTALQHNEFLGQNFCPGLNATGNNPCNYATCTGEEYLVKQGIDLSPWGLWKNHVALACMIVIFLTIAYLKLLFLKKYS
structure (smiles),measurement,setting,value
CNC(=O)Oc1cccc2ccccc12,outcome,[1],inactive
same,outcome,[2],inactive
same,outcome,[3],inactive
same,outcome,[4],inactive
same,outcome,[5],inactive
same,outcome,[6],inactive
same,outcome,[7],inactive
same,outcome,[8],inactive
same,outcome,[9],inactive
same,outcome,[10],inactive
same,outcome,[11],inactive
same,outcome,[12],inactive
same,outcome,[13],inactive
same,outcome,[14],inactive
same,outcome,[15],inactive
same,outcome,[16],inactive
same,outcome,[17],inactive
COP(=S)(OC)SCn1nnc2ccccc2c1=O,outcome,[2],inactive
same,outcome,[3],inactive
same,outcome,[4],inactive
same,AC50,[5],50 µM (active)
same,outcome,[6],inactive
same,outcome,[7],inactive
same,outcome,[18],inactive
same,outcome,[19],inactive
same,outcome,[9],inactive
same,outcome,[10],inactive
same,outcome,[11],inactive
same,outcome,[12],inactive
same,outcome,[13],inactive
same,AC50,[14],15.5 µM (active)
same,outcome,[15],inactive
same,outcome,[16],inactive
same,outcome,[20],inactive
same,outcome,[17],inactive
